From article PMC4552634, “A New Set of Chemical Starting Points with Plasmodium falciparum Transmission-Blocking Potential for Antimalarial Drug Discovery” (PLoS ONE, 2015)
Screen size: about 13,000 compounds; about 3,200 (25%) showed an effect of 50% or more. The list shows a part of the results.

Test system: P. falciparum stage V gametocytes
Set-up: BacTiter-Glo ATP luminescence viability of purified stage V gametocytes in 384-well plates, per cent inhibition versus DMSO
Settings: 48 h, 5 µM; inhibitor

| SMILES | % Inhibition [%] |
| --- | --- |
| Cc1ccc(NC(=O)c2ccc(-c3cc4cc(Cl)c(Cl)cc4[nH]3)cc2)cc1OCCN1CCCC1 [TCMDC-141289] | 43.64 |
| Oc1ccc(CCNc2nc(NCCCOc3cccc(-c4ccccc4)c3)nc(N3CCNCC3)n2)cc1 [TCMDC-134043] | -9.264 |
| COC(=O)C(c1ccc(NC(=O)[C@H](CC(C)C)NC(=O)OC(C)(C)C)cc1)c1ccc(NC(=O)[C@H](CC(C)C)NC(=O)OC(C)(C)C)cc1 [TCMDC-131874] | -21.29 |
| Cc1ccc(-c2nnc(Nc3ccc(CC(N)=O)cc3)c3ccccc23)cc1S(=O)(=O)NCC1CCCO1 (stereo not shown) [TCMDC-125615] | -4.951 |
| c1ccc(-c2cc(NCCNc3cc(-c4ccccc4)nc4ccccc34)c3ccccc3n2)cc1 [TCMDC-137986] | 24.95 |
| Cc1cc(NC(=O)NCCN2CCC(NS(=O)(=O)c3ccc(Br)cc3)C2)c2ccccc2n1 (stereo not shown) [TCMDC-136139] | 5.798 |
| COc1ccc(CNC(=O)NC2CCN(c3ccnc(Nc4ccc(F)cc4)n3)C2)cc1 (stereo not drawn) [TCMDC-133592] | -44.87 |
| O=C(NCCc1ccccc1)N(Cc1ccccc1-c1cccc(CNCCc2ccccc2)c1)C1CCN(Cc2ccccc2)CC1 [TCMDC-140610] | 46.01 |
| NS(=O)(=O)c1cccc(Nc2nccc(-c3c(-c4cccc(NC(=O)c5c(F)cccc5F)c4)nn4ccccc34)n2)c1 [TCMDC-135780] | -65.73 |
| COc1ccc(CCNC(=O)c2cnc3c(c2)nc(-c2cnc(-c4ccccc4)[nH]2)n3CCc2cnc[nH]2)cc1 [TCMDC-139689] | -21.36 |
| CC(=O)N1N=C(c2ccc(F)cc2)Sc2c1nc(C1CCCCC1)n2C(C)=O [TCMDC-125190] | 77.23 |
| O=C(NCCN1CCCC1)c1ccc(-c2cccc(-c3nc4ccc(F)cc4[nH]3)c2)cc1 [TCMDC-132321] | -17.02 |
| CC(C)c1ccc(CN2CCC(NC(=O)c3ccc(-c4ccccc4F)s3)CC2)cc1 [TCMDC-134345] | -26.31 |
| Oc1cccc(CNCCCN(Cc2ccccc2)c2ccccc2)c1 [TCMDC-137875] | 12.29 |
| Cc1ccnc(NC(c2cccc(Cl)c2Cl)c2ccc3cccnc3c2O)c1 (stereo not shown) [TCMDC-123997] | 94.28 |
| NCCCN(Cc1ccc(Cl)c(Cl)c1)C(=O)Nc1ccc(Cl)c(Cl)c1 [TCMDC-139415] | 96.81 |
| O=C(Nc1cccc(C(F)(F)F)c1)c1cccc(S(=O)(=O)NCC2CCCN(Cc3ccccc3)C2)c1 (stereo not shown) [TCMDC-133685] | -6.422 |
| CC12CN3CC(C)(CN(C1)C3c1cc(Br)ccc1O)C2O (stereo not drawn) [TCMDC-123838] | -31.33 |
| CCCn1c(Sc2ccc(C#N)c([N+](=O)[O-])c2)nnc1-c1ccc(Cl)cc1 [TCMDC-135581] | 50.77 |
| Cc1noc(C)c1-c1ccc2c(Nc3ccc(C(F)(F)F)cc3)c(C(N)=O)cnc2c1.Cl [TCMDC-136019] | 23.08 |
| CC(C)CC(NC(=O)c1cc2ccccc2s1)C(=O)N1CCCCCC1c1ccc(C(C)(C)C)cc1 (stereo not shown) [TCMDC-136337] | 63.43 |
| COc1ccc(C2CCN(CCCNC(=O)c3ccc(NC(=O)c4ccc(Cl)cc4)cc3)CC2)c(OC)c1 [TCMDC-138288] | 4.031 |
| N#Cc1cccc(CN2CCCN(Cc3cccc(C(=O)Nc4ccc(Cl)cc4)c3)CC2)c1 [TCMDC-135962] | -1.409 |

| SMILES | % Inhibition [%] |
| --- | --- |
| O=C(Nc1ccc(Cn2nc(Cl)c(N3CCCNCC3)cc2=O)cc1)c1ccc(-c2ccccc2)cc1 [TCMDC-141693] | 29.71 |
| O=[N+]([O-])c1ccc2nc(Nc3ccc(Cl)c(Cl)c3)c(Nc3ccc(Cl)c(Cl)c3)nc2c1 [TCMDC-125794] | 113.6 |
| Nc1c2c(nc3ccc(NC(=O)CCCCCc4ccccc4)cc13)CCCC2 [TCMDC-139060] | -0.3465 |
| COc1ccc(-c2cccc(CNCc3ccc(F)cc3)c2)cc1S(=O)(=O)NCCN1CCCC1 [TCMDC-132408] | 73.1 |
| CCN(Cc1ccc(-c2ccc(C(F)(F)F)cc2)cc1)C(=O)Cn1c(SCc2cccc(F)c2F)cc(=O)c2cc(CN3CCCCC3)ccc21 [TCMDC-141592] | 106.5 |
| COc1ccc(NC(=O)/C=C/c2ccccc2Cl)cc1OCCN1CCN(c2ccncc2)CC1 [TCMDC-140732] | 4.813 |
| CN1CCN(Cc2ccc(-c3ccc4c(Nc5ccc(Cl)cc5F)ccnc4c3)o2)CC1 [TCMDC-138395] | -22.3 |
| FC(F)(F)c1ccc2[nH]c(-c3ccc(-c4ccc(CNCCN5CCNCC5)cc4)s3)nc2c1 [TCMDC-132862] | 105.5 |
| Cc1ccc2cc(NC(=O)CCCCCCCON3C(N)=NC(N)=NC34CCCCC4)ccc2n1 [TCMDC-140377] | 0.7997 |
| N#Cc1ccc(CN2CCC(Oc3ccc(NC(=O)c4cccs4)cc3Cl)CC2)cc1 [TCMDC-133955] | 10.06 |
| C[C@H](Cc1ccc(C[C@@H](C)NC[C@H](O)c2cccc(Cl)c2)cc1)NC[C@H](O)COc1ccccc1 [TCMDC-131549] | 104.7 |
| CN1CCN(CCCN(Cc2cccc(-c3cccc(CNCCc4ccccc4)c3)c2)C(=O)Nc2ccccc2)CC1 [TCMDC-140594] | 106.2 |
| Cc1ccccc1C1CCN(C2CCC(NC(=O)c3ccc(-c4cccs4)s3)CC2)CC1 (stereo not shown) [TCMDC-134105] | -3.744 |
| O=C(Nc1cccc(-c2ccc(-c3nc4ccc(F)cc4[nH]3)cc2)c1)c1csnn1 [TCMDC-136900] | -0.6993 |
| CCCCc1cc(NCc2ccncc2)nc(Nc2cccc(OC)c2)n1 [TCMDC-133999] | -9.372 |
| CC(C)Oc1cccc(-c2ccc(C(=O)NCC3CCCN(Cc4cccc(C(F)(F)F)c4)C3)s2)c1 (stereo not shown) [TCMDC-134362] | 86.43 |
| CCc1cccc(OCC2CCCN(c3ccc(C(=O)NC4CC4)cn3)C2)c1 (stereo not drawn) [TCMDC-134039] | 7.857 |
| CC(Oc1c(C2CCN(CCCCNC(=O)c3ccc(-c4ccc(C#N)cc4)cc3)CC2)ccc2c1CCCC2)C(N)=O (stereo not shown) [TCMDC-134551] | 41.12 |
| CN(C(=O)Nc1ccc(F)cc1)C1CCN(CCCCCNC(=O)/C=C/c2ccc(Cl)c(Cl)c2)CC1 [TCMDC-139492] | -6.373 |
| C=C(C)C1CC=C(CN2CCCC(n3ccc4cc(NC(=O)c5ccco5)ccc43)CC2)CC1 (stereo not drawn) [TCMDC-135090] | -20.08 |
| COc1ccc(NC(=O)[C@H](Cc2ccccc2)Nc2cc(C)nc(NCCOc3ccccc3)n2)cc1 [TCMDC-134757] | 13.17 |
| Nc1nccc2ccc(-c3cccc(O)c3)cc12 [TCMDC-136758] | 44.67 |
| Cc1nc(-c2nc(N3CCC(O)CC3)ncc2-c2ccsc2)sc1C [TCMDC-133149] | 35.11 |

| SMILES | % Inhibition [%] |
| --- | --- |
| O=C1c2ccccc2C(=O)N1CCOc1c(Br)cc(Br)cc1CNCCCNc1cc(=O)c2ccccc2[nH]1 [TCMDC-140115] | -3.219 |
| CCN1C(=O)C(CC(=O)Nc2cccc(Cl)c2)N(Cc2ccc(OC)c(OC)c2)C1=S (stereo not drawn) [TCMDC-123795] | 79.41 |
| COc1ccc(CCNc2nc(NCc3ccccc3)c3cc(OC)c(OC)cc3n2)cc1OC [TCMDC-132017] | 95.97 |
| CN(C)CCNC(=O)[C@H](Cc1ccccc1)NC(=O)c1ccc(O)c(-c2ccc(Cl)c(Cl)c2)c1 [TCMDC-140864] | 22.21 |
| O=C(/C=C/c1ccc(Cl)c(Cl)c1)NCCCCCN1CCCC(CCCNC(=O)Nc2ccc(C(F)(F)F)cc2)C1 (stereo not drawn) [TCMDC-139517] | 56.6 |
| CN1CCCN(Cc2ccc(-c3ccc(NC(=O)c4ccc(C#N)cc4)cc3)cc2)CC1 [TCMDC-132588] | 15.04 |
| CCCn1c(=N)c(C(=O)NCCc2ccccc2)cc2c(=O)n3cccc(C)c3nc21 [TCMDC-125084] | 4.719 |
| CC(=O)N(Cc1ccc(CC(C)NCCc2cccc(Cl)c2)cc1)Cc1ccc(CC(C)NCCc2cccc(Cl)c2)cc1 (stereo not shown) [TCMDC-139678] | 112.1 |
| O=C(/C=C/c1ccc(Cl)c(Cl)c1)NC1CCN(Cc2ccc(O)cc2)C1 (stereo not shown) [TCMDC-141739] | 26.39 |
| CCc1ccc(CN2CCC(CNC(=O)c3cc(-c4ccccc4Cl)cs3)C2)cc1 (stereo not drawn) [TCMDC-134433] | 74.35 |
| CN(C)CCOc1cc(NC(=O)Nc2ccc(Cl)cc2C(F)(F)F)ccc1I [TCMDC-139125] | -26.77 |
| COc1ccc(Nc2ncc3c(-c4cccc(NC(=O)CC(C)C)c4)c[nH]c3n2)cc1OC [TCMDC-135246] | 51.08 |
| CCN(CC)CCOc1ccc(C(O)(C#CC(O)(c2ccccc2)c2ccc(OCCN(CC)CC)cc2)c2ccccc2)cc1 (stereo not drawn) [TCMDC-137197] | 109.6 |
| COc1cc2nc(N3CCC(CNC(=O)c4ccc(-c5ccccc5)cc4)CC3)nc(N)c2cc1OC [TCMDC-137787] | -6.004 |
| COCCCn1c(=N)c(C(=O)NCCc2ccc(OC)cc2)cc2c(=O)n3cccc(C)c3nc21 [TCMDC-125085] | 9.799 |
| O=c1cc(NCCCNCc2scc3c(Cl)cc(C(F)(F)F)nc23)[nH]c2ccccc12 [TCMDC-141146] | 31.07 |
| Cc1cc2c(cc1C(F)(F)F)N(C(=O)Nc1cnc(OCCN(C)C)c(C(F)(F)F)c1)CC2 [TCMDC-139848] | 26.2 |
| O=C(NCc1ccc(S(=O)(=O)N2CCC(CN3CCC(c4c[nH]c5ccccc45)CC3)CC2)s1)c1ccccc1 [TCMDC-140170] | 48.92 |
| CCCn1c(SCC(=O)Nc2cc(C(F)(F)F)ccc2Cl)n[nH]c1=O [TCMDC-123566] | -8.395 |
| COc1cc(CCNC(=N)/C=C/c2ccc(Cl)cc2)ccc1Cl [TCMDC-137457] | 106.7 |
| Cc1ccc(Oc2cnn(C)c(=O)c2Nc2cccc(C(=O)NCCc3ccccn3)c2)c(C)c1 [TCMDC-124786] | 34.52 |
